EBNA-1 inhibitor = blocks EBNA-1 binding to DNA. EBNA-1 DNA binding, fluorescence polarization. inhibition, % at 14.8 µM. 300,000 compounds, 0.34% hits; in the data active = inhibition above about 28%
ZTA counter = blocks Epstein-Barr virus ZTA, an EBNA-1 counter-screen; inhibition, % at 11 µM; P03206; 320,000 compounds, 0.15% hits; ZTA-DNA binding, fluorescence polarization; in the data active = inhibition above about 33%
Target sequence (P03206 whole entry, looked up): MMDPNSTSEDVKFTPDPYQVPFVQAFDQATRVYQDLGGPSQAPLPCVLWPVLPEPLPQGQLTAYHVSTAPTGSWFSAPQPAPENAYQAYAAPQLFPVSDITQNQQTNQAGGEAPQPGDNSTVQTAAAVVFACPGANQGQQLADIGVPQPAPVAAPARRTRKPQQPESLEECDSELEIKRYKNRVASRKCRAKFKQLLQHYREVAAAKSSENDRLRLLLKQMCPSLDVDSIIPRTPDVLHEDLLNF
E coli Lon inh = E. coli protease La inhibition | P0A9M0 | purified E. coli Lon protease, fluorescence polarization | inhibition, % at 7.94 µM | 360,000 compounds, 0.42% hits | AID 602123; in the data active = inhibition above about 13%, passing the limit was not always enough;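 also: 0% = enzyme with probe and DMSO and 100% = no enzyme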
Keap1 Nrf2 FP = Keap1-Nrf2 (human) interaction inhibition; Q14145; Keap1 Kelch-Nrf2 peptide fluorescence polarization, 1536-well; inhibition, % at 9.4 µM; 340,000 compounds, 0.15% hits; AID 504523; in the data active = inhibition above about 12%;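 also: human Keap1 Kelch domain with fluorescein labeled Nrf2 9mer peptide probe; 0% = neutral control wells and 100% = peptide positive control; higher means more block of Keap1 binding to Nrf2 peptide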
LANA DNA inh = KSHV C-LANA DNA binding inhibition. 340,000 compounds, 0.078% hits. MBP-C-LANA/FAM-LBS DNA binding, fluorescence polarization. inhibition, % at 9 µM;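 active = highest replicate inhibition at or above 60% at 9 µM, even if other replicates fall short; inactive = all replicates below 60% inhibition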;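 also: 0% = neutral control wells and 100% = 4 µM acridine orange control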
EBNA-1 confirm = EBNA-1 (EBV) inhibition, confirmation. Recombinant EBNA-1 DBD, Cy5-DNA fluorescence polarization. shares compounds with EBNA-1 inhibitor. AID 2292. 830 compounds, 35% hits. inhibition, % at 14.8 µM;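 active = mean inhibition across replicates above a set limit taken from the earlier primary screen, cut at about 28% in these data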;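 also: plate controls were EBNA-1 protein with DMSO for no effect and wells lacking EBNA-1 for full effect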
ZTA DNA inh trip = counter-screen for EBNA-1 inhibitors: Epstein-Barr virus ZTA inhibitors, triplicate; inhibition, % at 11.1 µM; shares compounds with EBNA-1 inhibitor; AID 2328; Zta-ZRE DNA binding, Cy5 fluorescence polarization; 830 tested, under 10 active;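 active = mean inhibition over triplicates above a set limit taken from the primary EBNA-1 screen, cut at about 37% in these data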;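 also: purified full length Zta protein with Cy5 labeled ZRE DNA probe; 0% = Zta with DMSO and 100% = wells lacking Zta protein; inhibitors lower polarization by freeing the labeled DNA probe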
* = called active by the depositor; · = no result given. Shown are actives, neighbours in structure and some others; about 0.85% of the full set was active somewhere.

SMILES | EBNA-1 inhibitor | ZTA counter | E coli Lon inh | Keap1 Nrf2 FP | LANA DNA inh | EBNA-1 confirm | ZTA DNA inh trip
CCN(CC)S(=O)(=O)c1cc(NC(=O)CSc2nc3c(cc2C#N)C(=O)CC(C)(C)C3)ccc1C | 32.0* | 9.5 | -9.2 | -0.3 | -1.4 | -7.8 | -12.1
COc1ccc(/C=C2\SC(=O)N(CC(=O)NNC(=O)c3ccccc3O)C2=O)cc1 | 54.5* | -8.1 | 7.3 | -2.4 | 0.6 | 6.8 | 7.9
COc1ccc(C(=O)Nc2nnc(Cc3cccs3)s2)cc1OC | 29.5* | 11.6 | 8.7 | -4.1 | 1.0 | 51.5* | 8.1
Cc1ccc2c(c1)[nH]c1c(=O)n(Cc3ccco3)cnc12 | 69.6* | 14.7 | 6.4 | -1.9 | 1.4 | 37.4* | 0.3
CN(Cc1ccccn1)C(=O)c1cc(COc2ccc(F)c(F)c2)on1 | · | · | -11.3 | · | · | · | ·
Cc1ccc(-c2nc3ccccc3o2)cc1NC(=S)NC(=O)c1cccs1 | 35.6* | 5.2 | -9.5 | 4.7 | -1.8 | 16.3 | 1.4
CCNC(=O)C1(C)CCCN1C(=O)c1c(F)cccc1F (centres undefined) | · | · | -0.5 | · | · | · | ·
CCOC(=O)Cc1cc(=O)[nH]c(/N=C(\N)Nc2ccc(C)cc2C)n1 | 47.0* | 4.8 | 0.6 | 1.9 | 0.7 | -1.6 | -0.3
CC1CCN(c2oc(-c3ccc(F)cc3)nc2C#N)CC1 | -7.0 | -17.9 | 10.6 | 0.7 | -1.0 | · | ·
O=C(CN1C(=O)S/C(=C\c2ccccc2)C1=O)NNC(=O)c1ccccc1O | -2.4 | -1.4 | 15.0 | -1.0 | -0.2 | · | ·
COc1ccc(/C=C/C(=O)NC(=S)Nc2ccc(S(N)(=O)=O)cc2)cc1 | 32.5* | 31.3 | 10.0 | -4.7 | 37.8 | 39.3* | 37.1*
COc1cc(OC)c(/C=C2\SC(=O)N(CC(=O)Nc3ccccc3F)C2=O)c(OC)c1 | 95.8* | -4.9 | 5.1 | 1.2 | 1.5 | 67.0* | -0.7
O=c1[nH][nH]c2c1C(C1CCCCC1)OC(C1CCCCC1)C2 (centres undefined) | · | · | 5.6 | · | · | · | ·
O=C(c1ccccc1)N1CCCc2ccccc21 | 12.9 | 17.7 | -9.7 | 0.1 | 1.4 | · | ·
Cc1ccnc(SCC(=O)N2CCc3ccccc32)n1 | 32.2* | 4.7 | 0.7 | -4.6 | 0.6 | -1.5 | 0.3
CCOc1cc(NC(=S)NC)c(OCC)cc1NC(=O)c1cccs1 | -10.1 | -4.8 | 4.0 | -1.1 | -1.1 | · | ·
CCOC(=O)c1ccc(NC(=O)CSc2nnc(NC(=O)c3ccc(S(=O)(=O)N4CCOCC4)cc3)s2)cc1 | -3.7 | 6.5 | -6.5 | -1.5 | -2.1 | · | ·
COC(=O)c1ccc(CNC(=O)c2ccc(OC)c(S(=O)(=O)NC3CCCC3)c2)cc1 | · | 0.8 | 6.7 | -1.4 | -0.8 | · | ·
c1ccc(-n2ncc3c(N4CCCCC4)ncnc32)cc1 | 5.6 | -13.1 | -9.5 | -0.1 | -1.3 | · | ·
COc1ccc(NC(=O)Cn2c(=O)oc3ccccc32)cc1 | -3.0 | -8.8 | 0.8 | -1.4 | -0.2 | · | ·
COc1ccc(NC(=O)COC(=O)c2ccc(OCc3ccccc3Cl)c(OC)c2)c(OC)c1 | 32.3* | -3.9 | -3.2 | -2.9 | -2.5 | -8.4 | -9.0
COC(=O)c1cccc(S(=O)(=O)N2CCC(NC(=O)Nc3cccc(F)c3)CC2)c1 | 36.0* | 2.3 | 1.1 | 1.4 | -1.0 | 60.6* | -2.1
CC(=O)N1CCN(c2ccc(NC(=O)c3ccccc3Cl)cc2)CC1 | -6.9 | -2.1 | -10.6 | 0.1 | 0.2 | · | ·
CCN(C(=O)COC(=O)CCc1c[nH]c2ccccc12)c1c(N)n(Cc2ccccc2)c(=O)[nH]c1=O | 3.3 | 4.9 | 4.3 | 0.1 | 1.1 | · | ·
Cc1cc(C)c2oc(-c3ccc(C)c(NC(=S)NC(=O)c4cccs4)c3)nc2c1 | 2.5 | 4.9 | 7.4 | -0.5 | 0.2 | · | ·
C[C@@H]1CN([C@H](C)CO)C(=O)CCCn2nncc2CO[C@H]1CN(C)C(=O)c1ccncc1 | · | · | -6.2 | · | · | · | ·
CCn1c(Cc2ccccc2)nnc1SCC(=O)Nc1ccc2c(c1)OCCO2 | 28.9* | -0.5 | -10.4 | -5.7 | 1.9 | -0.5 | 4.2
Cc1ccc2nc(SCC(=O)NCc3cccs3)c(C#N)cc2c1 | 32.6* | 4.8 | -6.5 | -2.8 | 0.7 | -0.7 | 7.3
CCOc1cc(NS(=O)(=O)c2ccc(NC(C)=O)cc2)c(OCC)cc1NC(=O)c1cccs1 | 41.1* | -4.3 | 9.8 | -4.7 | 1.8 | 27.8* | -12.4

Screening results from PubChem BioAssay.
